# Where “and” joins values, the source holds several entries; their conditions need not be identical. Identical values can stand only once. Hit rate of the full screen: of about 230,000 compounds, about 1,500 (0.65%) were called active.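 How the source made its calls: active means pattern-corrected inhibition of lipid staining of at least 50% with the nuclear-stain viability signal not falling by more than 50%; inactive means the rest, inconclusive results apart.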 Shown is part of a subset that was picked to be rich in actives.
# Experiment: TAG lipid buildup reduction in H9c2 cells – cell-based, uHTS, fluorescence, primary screen (AID 651582);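 on inhibition: 0% = DMSO wells and 100% = triacsin C control wells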
# Conditions: Nile Red lipid (TAG) fluorescence, at 12.5 µM, cells loaded with 200 µM oleic acid; DAPI nuclei signal change (viability), lower = more cytotoxic: measured here: DAPI nuclei count viability; inhibition: stronger effect = higher value
SMILES,"DAPI nuclei signal change (viability), lower = more cytotoxic",inhibition
COc1cc(C(=O)NCC(c2ccco2)N2CCCC2)ccc1OCc1ccccc1 (configuration not stated),9.22%,5.54% (inactive)
COc1cc(NC(=O)c2[nH]cnc2C(N)=O)cc(C(=O)Nc2cccc(C(F)(F)F)c2)c1,-14.2%,53.7% (active)
CCc1ccc(OCC(O)CN2CCN(CCO)CC2)cc1 (configuration not stated),4.43%,-3.68% (inactive)
COc1ccc(-c2cc(NC=O)c3ncc(-c4cccc(C(=O)N(C)C)c4)n3c2)c(OC)c1,-42.3%,46% (inactive)
O=C(CN1CCN(Cc2ccccc2)CC1)NC(c1ccccc1)c1ccccc1,4.91%,-87.5% (inactive)
Cc1ccc(/C=N/NC(=S)NC2CCCCC2)o1,-2.44%,15.8% (inactive)
Nc1ccccc1Sc1ccc(C(F)(F)F)cc1[N+](=O)[O-],8.68%,-15.4% (inactive)
CN(Cc1c(F)cccc1Cl)C(=O)COC(=O)Cn1cnc2ccccc2c1=O,0.959%,-10.1% (inactive)
CCOC(=O)N1CCN(C(=O)c2ccccc2N(Cc2ccccc2)S(=O)(=O)c2ccc(OC)cc2)CC1,-41%,53.3% (active)
O=C(COC(=O)/C=C/c1ccc(Cl)cc1)NC1CCS(=O)(=O)C1 (configuration not stated),-1.68%,1.31% (inactive)
COCCNc1ncnc2c1ncn2[C@H]1CN(CCN2CCOCC2)C[C@@H](CO)O1,-0.911%,0.573% (inactive)
CS(=O)(=O)c1ccc(C(=O)NNC(=O)c2cccs2)cc1,-4.79%,-4.25% (inactive)
CCOCCC(=O)Nc1ccc2c(c1)c(=O)n(C)n2-c1ccc2ccccc2c1,-27.1%,52.9% (active)
O=C(Nc1cc(Cl)ccc1N1CCOCC1)c1ccc(N2CCCC2=O)cc1,-2.51%,10.9% (inactive)
CCCn1nnc2sc3c(c2c1=O)CCC(C)C3 (configuration not stated),3.37%,0.861% (inactive)
CCN(c1ccccc1)S(=O)(=O)c1ccc(C(=O)Nc2ccccc2OC)cc1,2.43%,4.73% (inactive)
CC1(c2ccccc2)CC(C)(C)N(C(=O)c2cc([N+](=O)[O-])cc([N+](=O)[O-])c2)c2ccccc21 (configuration not stated),-2.38%,54.1% (active)
Cc1onc(NC(=O)c2ccc([N+](=O)[O-])o2)c1Br,-38.7%,59.1% (active)
CC(=O)c1cccc(-c2cnc3c(NC=O)cc(-c4ccc(N(C)C)cc4)cn23)c1,-34.1%,25.5% (inactive)
Cc1ccccc1Nc1nnc(C)c(=O)[nH]1,1.64%,-16.3% (inactive)
Cc1cc(C)n(-c2cc(Oc3ccccc3)ncn2)n1,6.79%,-18.3% (inactive)

SMILES,"DAPI nuclei signal change (viability), lower = more cytotoxic",inhibition
Cc1[nH]c2ccccc2c1C(=O)C(=O)NCc1nnnn1-c1cccc(F)c1,9.45%,-12.5% (inactive)
C=CCn1c(SCc2c(C)noc2C)nc2sc3c(c2c1=O)CCC(C)C3 (configuration not stated),-30.5%,85.1% (active)
Cn1nccc1NC(=O)Nc1ccc(OC(F)(F)F)cc1,0.761%,-19.5% (inactive)
Cc1ccc2nc(C)cc(N/N=C/c3ccc(F)cc3)c2c1,4.22%,4.13% (inactive)
CNC(=O)c1ccc(NC(=O)c2cccc(C(F)(F)F)c2)cc1,-4.98%,-1.2% (inactive)
CN(/N=C/c1ccccc1)C(=S)c1ccccc1,-19.1%,63.6% (active)
COc1ccccc1-n1c(=S)[nH]c2c(sc(=S)n2-c2ccc(C)cc2C)c1=O,-48.2%,65.4% (active)
CCN1C(=O)/C(=C\N2CCOCC2)SC1=S,1.56%,1.92% (inactive)
CCN1C(=O)/C(=C2/Sc3ccccc3N2CCCS(=O)(=O)O)SC1=S,12.7% and -2.03%,-9.06% (inactive) and 5.16% (inactive)
C=CCn1c(CSc2nc3ccccc3s2)nnc1SCC(=O)NCc1ccco1,-7.04%,-5.24% (inactive)
O=c1c(Cl)c(NC2CC2)cnn1-c1ccccc1,-5.81%,-2.29% (inactive)
CN(C)CCCN(C(=O)COc1ccccc1)c1nc2c(Cl)cccc2s1,-0.936%,15.4% (inactive)
O=c1cc(N2CCN(Cc3ccccc3)CC2)c(-c2ccccc2)n[nH]1,-7.21%,20.7% (inactive)
CC[C@]1(c2ccccc2OC)C(=O)N(C(=O)OC)N1C(=O)OC,11%,-4.89% (inactive)
O=C1Nc2ccc(Br)cc2/C1=N/N=C/C1=C(N2CCOCC2)C(=C\c2ccccc2)/CC1,-30.7%,142% (active)
O=C(CSc1c2c(nc3ccc(Cl)cc13)CCCC2)NCc1ccco1,13.7%,2.61% (inactive)
CCCC[C@H]1COCCS(=O)(=O)N1Cc1cccc(Cl)c1,-5.51%,5.89% (inactive)
COc1ccc(N2CCN(Cc3cc(=O)oc4ccc5ccccc5c34)CC2)cc1,4.7%,7.86% (inactive)
COc1ccc(OCC(=O)NNC(=O)c2ccc(-c3ccccc3)cc2)cc1,-4.12%,-6.97% (inactive)
O=C(O)c1ccccc1-c1cccc2nncn12,3.23%,-1.16% (inactive)
O=C(COC(=O)c1ccccn1)NNC(=O)c1ccc(Br)cc1,1.16%,11.9% (inactive)

SMILES,"DAPI nuclei signal change (viability), lower = more cytotoxic",inhibition
O=C(C[C@H]1C[C@H](C(=O)N2CCOCC2)[C@@]2(CCC3CCCC3)c3[nH]c4ccc(Cl)cc4c3CCN2C1=O)NCc1ccco1,8.62%,28.1% (inactive)
COc1ccc(OC)c2sc(NC(=O)C3COc4ccccc4O3)nc12 (configuration not stated),-0.689%,-1.03% (inactive)
CC(C)(C)OC(=O)C[C@@H]1C/C=C\C[C@@H](CC(=O)NCCO)C(=O)N[C@H](Cc2c[nH]c3ccccc23)COC1=O,3.2%,-15.4% (inactive)
COc1cccc2sc(N(CCCN(C)C)C(=O)C(c3ccccc3)c3ccccc3)nc12,-45.3%,117% (active)
O=C(CCl)NNc1nc(-c2ccccc2)c2cc(Cl)ccc2n1,-5.54%,4.04% (inactive)
Cc1cc(NC(=O)CSc2ncc(C(F)(F)F)cc2Cl)no1,-5.5%,0.466% (inactive)
COc1ccc(NC(=O)C(=O)NCC(=O)Nc2cccc(C(F)(F)F)c2)cc1,-2.54%,4.19% (inactive)
O=C(CCl)N(Cc1cccc([N+](=O)[O-])c1)c1cccc(Cl)c1,0.0094%,53.5% (active)
CN(C)CC(O)COc1ccc(C(C)(C)c2ccc(OCC(O)CN(C)C)cc2)cc1 (configuration not stated),20%,50.5% (active)
CNc1cncc(-c2ccc(NS(C)(=O)=O)cc2)n1,-24.4%,24.8% (inactive)
CN(CC(=O)Nc1c(Cl)cccc1Cl)C(=O)CC1OC(=O)c2ccccc21 (configuration not stated),-7%,2.91% (inactive)
COc1ccccc1NC1=NC(c2ccc(Cl)cc2)N=C(N)N1 (configuration not stated),-23.4%,58.3% (active)
C=C1CCC(N(O)c2cc(C)on2)C(=C)CCC2C1CC2(C)C (configuration not stated),2.7%,-2.19% (inactive)
COc1ccc(CN2CCN(C(=O)c3cc(C4CC4)nn3-c3ccccc3)CC2)cc1F,-2%,7.6% (inactive)
COc1cccc(CNc2nc3cc(-c4csc5ccccc45)sc3c(=O)n2C)c1,4.67%,6.4% (inactive)
Cc1ccn(CC(=O)NC2CCCN(Cc3ccccc3F)C2)n1 (configuration not stated),1.69%,-15.9% (inactive)
CCN(CC)c1ncnc2c1ncn2[C@H]1CN(Cc2cccs2)C[C@@H](CO)O1,-0.273%,-11.2% (inactive)
COc1ccc2sc(-c3ccc(N(C)C)cc3)c(C#CCO)c2c1,426%,66.7% (active)
Cc1ccc(Cc2c(-c3ccccc3)nc3ccc(Cl)cn23)cc1,0.00442%,-0.293% (inactive)
Cc1ccc(/C=N/NC(=S)Nc2cccc(S(=O)(=O)N(C)C)c2)o1,-39%,65.8% (active)
CC(C)C(=O)N1CCN(c2nc(-c3ccccc3)c3c(c2C#N)CC(C)(C)OC3)CC1,5.61%,6.61% (inactive)

SMILES,"DAPI nuclei signal change (viability), lower = more cytotoxic",inhibition
CC(C)(c1ccccc1)c1ccc(OCCN)cc1,10.8%,22% (inactive)
CC(C)CCOc1ccc(C(=O)Nc2cc(S(=O)(=O)N3CCOCC3)ccc2N2CCOCC2)cc1,-52.3%,65.1% (inactive)
NC(=O)c1ncn([C@@H]2O[C@H](CNCc3cnc(N4CCOCC4)s3)[C@@H](O)[C@H]2O)n1,-1.13%,2.87% (inactive)
O=C(Nc1ccc2oc(-c3ccc4ccccc4c3)nc2c1)c1cccs1,21.1%,33% (inactive)
CCCn1c(N)c(C(=O)CSc2nnc(Cc3cccs3)n2C2CC2)c(=O)[nH]c1=O,-3.34%,5.02% (inactive)
CC(C)(C)OC(=O)C[C@@H]1C/C=C\C[C@@H](CC(=O)N(CCO)Cc2ccccc2)C(=O)N[C@H](Cc2ccccc2)COC1=O,-3.76%,9.88% (inactive)
COc1ccc(C(CNC(=O)c2cccc(S(=O)(=O)Nc3ccc(Br)cc3)c2)N(C)C)cc1 (configuration not stated),7.9%,-15.7% (inactive)
Nc1nnc(SCC(=O)Nc2ccc3nc(SCC(=O)Nc4ccccc4)sc3c2)s1,-9.1%,-21.4% (inactive)
COc1ccccc1C1C2=C(COC2=O)Nc2cc3c(cc21)OCO3 (configuration not stated),-19.2%,58.6% (active)
O=C(CN1C(=O)NC2(CCOc3ccccc32)C1=O)Nc1cccc([N+](=O)[O-])c1 (configuration not stated),-0.437%,29.8% (inactive)
Cc1ccc(OCC(=O)Nc2ccc(-c3nc4ncccc4o3)cc2)cc1,18.7%,14% (inactive)
COc1ccc(C(=O)N(C)Cc2ccc(OC)c(OC)c2OC)cc1S(=O)(=O)N1CCOCC1,-5.3%,8.22% (inactive)
O=C(NN=Cc1ccccc1)c1ccccc1,1.87%,-3.23% (inactive)
C=CCC[C@H](Cc1ccc(F)cc1)C(=O)OC[C@H](C)NC(=O)[C@H](CC=C)CC(=O)N(CCO)Cc1ccccc1,-5.64%,27.4% (inactive)
COc1ccc(NC(=O)CNc2cc(S(=O)(=O)N3CCOCC3)ccc2N2CCOCC2)c(OC)c1,15.7%,-15.8% (inactive)
CCCCNc1c(-c2ccc(OC)c(Sc3ccc(OC)cc3)c2)nc2ccc(Cl)cn12,65.8%,11.1% (inactive)
CCc1nc2c(OCC(=O)C(C)(C)C)cccn2c1N(C)C(=O)c1ccccc1F,-14.1%,14.9% (inactive)
C=CCn1c(SCC(=O)NCC2CCCO2)nc2sc(C)c(C)c2c1=O (configuration not stated),4.45%,-8.48% (inactive)
